Experimental findings from PubChem BioAssay AID588473 (Sanford-Burnham Center for Chemical Genomics, 2011) are described below.

About 1,600 (0.46%) of roughly 350,000 compounds were called active.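 The calls were made as follows: active = activation of at least 50%, plus an integration ratio under a set limit after plate pattern correction; inactive = the rest.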 What follows is part of a selection rich in actives, with near analogues and random picks from the rest.

The subject of the experiment is CRF-binding protein / CRF receptor 2 complex (human). The experiment can be described thus: activators of CRF-R2 with CRF-BP – cell-based, HEK293, calcium dye fluorescence, uHTS, primary screen (AID 588473).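 Also: plate controls were neutral control wells without compound for no effect and CRF at EC100 for full effect.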 The settings on record: calcium dye fluorescence (FLIPR), at 13.2 µM, active compounds read high, percent of saturating CRF peptide response.
Take `CN(C)c1ccc(C=C2C(=O)OC3(CCCC3)OC2=O)cc1`: the activation is 23.8% (inactive).
The same measure for `COc1ccccc1C(=O)NCCC(=O)NC(C)CCc1ccccc1` (centres undefined): 0.39% (inactive).
The same measure for `O=C(COc1ccc(S(=O)(=O)N2CCCC2)cc1[N+](=O)[O-])N1CCCCC1`: -0.47% (inactive); for `CC(C)[C@H](NC(=O)N1c2ccccc2NC(=O)[C@@H]1C(C)C)C(=O)N[C@H](C(=O)O)c1ccccc1`: 0.51% (inactive); for `COc1ccc(-c2onc3ccc(C(C)=O)cc23)cc1`: 100% (active).
For the compound `COc1ccc(-c2c(-c3cc(OC)cc(OC)c3)n(C)c3ccc(-c4ccn[nH]4)cc23)cc1`, the activation is 2.7% (inactive).
With `COc1ccc(C(=O)NNC(=O)c2cc(C)[nH]n2)cc1`, the activation is -0.62% (inactive).
For `Cc1ccc2c(c1)nnc1nnc(SCC(=O)O)n12` the value was 187% (active); for `CCCc1cc(=O)n2[nH]c(SCc3ccccc3)nc2n1`, 1.41% (inactive); for `Cc1cccn2c(=O)c3cc(C(=O)NCCN4CCOCC4)c(=N)n(Cc4cccnc4)c3nc12`, -0.12% (inactive).
With `O=C(CN(c1cc(C(F)(F)F)ccc1Cl)S(=O)(=O)c1ccccc1)NCc1cccnc1`, the activation was 1.6% (inactive).
On to `CN(Cc1cc2cc(F)ccc2[nH]1)Cc1nc(-c2cnccn2)no1`, for which the activation is -0.56% (inactive).
For `CN1CCC(=O)N([C@H](CO)Cc2ccccc2)CC1` the value was 0.86% (inactive); for `Cc1ccccc1NC(=O)C(C)c1ccc(-c2ccccc2)c(F)c1` (centres undefined), 1.53% (inactive).
On to `Cc1ccc(S(=O)(=O)/N=C2\C=C(NS(=O)(=O)c3ccc(C)cc3)C(=O)c3ccccc32)cc1`, for which the activation was -2.69% (inactive).
As for `COc1ccc(C(=O)OCC(=O)NCC2CCCCC2)cc1S(=O)(=O)N1CCCc2ccccc21`, the activation is 1.36% (inactive).
In the case of `O=C(c1cccs1)N1CCCC(c2nc(-c3ccc(F)cc3)no2)C1` (centres undefined), the activation is -3.55% (inactive).
The same measure for `CCOc1ccc2nc(NCCNC(=O)C(C)(C)C)c(C)cc2c1`: 0.31% (inactive).
For `COc1cc(OC)cc(C(=O)N[C@H](C(=O)OCC(=O)NC(C)c2ccccc2)C(C)C)c1` (some centres undefined) the value was 102% (active); for `COCCCNCC(=O)Nc1sc(C)c(C)c1C(=O)OC`, -2.35% (inactive); for `Cc1cccn2c(=O)c3cc(C#N)c(=O)n(CCCN4CCOCC4)c3nc12`, 2.16% (inactive).
As for `CC(C)c1nc(CNC(=O)CC2C(=O)NCCN2Cc2ccoc2)cs1` (centres undefined), the activation was 3.31% (inactive).
Take `CCC(C)(C)NC(=O)/C=C/c1cc(OC)c(OC)c(S(=O)(=O)N2CCc3ccccc32)c1`: the activation is 3.27% (inactive).
`O=C(Nc1cc2c3c(c1)C1CCCC1CN3CC1CCCC21)c1ccc([N+](=O)[O-])cc1` (centres undefined): the activation was -3.97% (inactive).
For `CCCn1c(C)cc(/C=C(\C#N)C(=O)OCC(=O)N(C)c2c(N)n(Cc3ccccc3)c(=O)[nH]c2=O)c1C` the value was -1.33% (inactive); for `CCN1/C(=C/c2ccc3ccc(C)cc3[n+]2CC)Sc2ccccc21`, 143% (active); for `CC(C)(C)Nc1c(-c2cccs2)nc2ccccn12`, -0.46% (inactive).
For `CC(C)(C)SCCNC(=O)c1cccc([N+](=O)[O-])c1` the value was -0.01% (inactive); for `COc1ccc(SCCN2CCN(CC(C)C)CCC2=O)cc1`, -0.91% (inactive).
On to `O=C(Nc1ccccc1C(F)(F)F)N1CCCC1c1cccnc1` (centres undefined), for which the activation is 0.09% (inactive).
For `OCCCNC(c1ccccc1)c1ccc(O)cc1` (centres undefined) the value was -1.4% (inactive); for `N#C/C(=C\c1ccc(N2CCOCC2)o1)C(=O)N1CCOCC1`, 57.8% (active).
In the case of `Cc1cc(C)c(S(=O)(=O)Nc2c(C)n(C)n(-c3ccccc3)c2=O)cc1[N+](=O)[O-]`, the activation is -0.78% (inactive).
For `CCOC(=O)CC1C(=O)NCCN1c1nc2c(C)cccn2c(=O)c1/C=C1\SC(=S)N(C(C)CC)C1=O` (centres undefined) the value was 177% (active); for `CC/C(=N\O)C(C)(C)/[N+]([O-])=C/c1ccc(Br)cc1`, 0.05% (inactive); for `C=CCO/N=C/C1=C(O)C(C(=O)OC)C(C)(C)CC1=O` (centres undefined), 3.2% (inactive).
Turning to `CCc1ccccc1N1CN(Cc2ccco2)CNC1=S`, the activation was 80.2% (active).
With `CC(OC(=O)CN1C(=O)C2CCCCC2C1=O)C(=O)Nc1ncc(Cl)cc1Cl` (centres undefined), the activation is 0.41% (inactive).
Consider `NC(=O)c1ccc(NC(=O)COC(=O)c2c3c(nc4ccccc24)/C(=C\c2ccc4c(c2)OCO4)CCC3)cc1`, for which the activation is 255% (active).
Regarding `Cc1ccc(NC(=O)COc2ccc(/C=N\NC(=O)c3cccnc3)cc2)cc1C`, the activation was 0.37% (inactive).
Regarding `N#Cc1cccc(CSc2ncnc(N)n2)c1`, the activation is -1.54% (inactive).
Turning to `CSc1nsc(SCC(=O)Nc2cc(C(=O)O)ccc2C)n1`, the activation was -1.07% (inactive).
On to `CC(C)(C)C1CCc2c(sc3nc(SCC(N)=O)nc(N)c23)C1` (centres undefined), for which the activation was 0.65% (inactive).
For `CC(=O)Nc1ccc(S(=O)(=O)N(C)c2ccc(OCC(=O)OCC(=O)N3CCCCC3)cc2)cc1` the value was -1.11% (inactive).
